In the supplement of paper PMC10338343:
± gives the standard deviation.

Legend:
[1] = tested on: MILI (PIWIL2) piRISC loaded with L1MC piRNA (26 nt); assay: pre-steady-state target cleavage rate (min^-1); guide: L1MC piRNA 5'p-UAACUAAAUACUAUGCAAGCUGUAGG; higher = faster piRNA-guided slicing of the target;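 further: 1 nM active piRISC with 0.1 nM target library at 33 °C single turnover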
Outline: (§1)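 At 33 °C in HEPES–potassium acetate buffer, a transcribed, DNA-blocked target RNA library […] was exposed for 0–8 or 0–960 min to 1 nM active affinity-purified piRISC carrying a single synthetic guide, with or without 500 nM GTSF1 partner protein. Uncleaved targets were sequenced and normalised to depth and to weakly complementary targets. With three trials pooled and k3 capped at 0.0001 min^-1, a burst-and-steady-state fit produced the pre-steady-state cleavage rate.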

[2] = tested on: EfPiwi piRISC loaded with L1MC piRNA (26 nt); assay: pre-steady-state target cleavage rate (min^-1); auxiliary factor: 500 nM Ephydatia muelleri Gtsf1; guide: L1MC piRNA 5'p-UAACUAAAUACUAUGCAAGCUGUAGG; MIWI and MILI are mouse PIWI proteins and EfPiwi is from a freshwater sponge; tags in brackets are library labels; higher = faster piRNA-guided slicing of the target
Outline: as §1

[3] = auxiliary factor: 500 nM mouse GTSF1
[4] = auxiliary factor: none (no GTSF1)

| Sequence | pre-steady-state target cleavage rate [1, 3] | pre-steady-state target cleavage rate [1, 4] | pre-steady-state target cleavage rate [2] |
| --- | --- | --- | --- |
| UCCUGGAACAGCUUGCAAAGUAAUUAGUUA | 0.131 ± 0.018 | 0.00424 ± 0.0022 | 0.00403 ± 0.002 |
| UCCUCCUACACGUUGCAUAGUAUUUAGUAA | 0.163 ± 0.022 | 0.00299 ± 0.0029 | 0.00566 ± 0.0027 |
| UCCUGGAACAGCUUGGUUAGUAUUUAGUUA | 0.213 ± 0.02 | 0.0126 ± 0.0037 | 0.0135 ± 0.005 |
| UCCUGCUACUGCUUGCAUUGUAUUUAGUUA | 0.211 ± 0.018 | 0.0081 ± 0.0024 | 0.00835 ± 0.0023 |
| UCCUGGUGACAGCUUGCAUAGUAUUUAGUUA | 0.507 ± 0.044 | 0.0285 ± 0.0085 | 0.0328 ± 0.01 |
| UCCUGCUACAGGAAGCAUAGUAUUUAGUUA | 0.282 ± 0.014 | 0.00969 ± 0.0027 | 0.0127 ± 0.0035 |
| UCCUGGAUGAGCAUGCAUAGUAUUUAGUAA | 0.21 ± 0.024 | 0.00494 ± 0.0024 | 0.00596 ± 0.0037 |
| UCCUGCUACAGCUGCAUAGUAUUUAGUUA | 0.271 ± 0.02 | 0.00665 ± 0.0026 | 0.0102 ± 0.0026 |
| UCCUGGAUGAGCUUGCAUAGUAAUUUAGUUA | 0.0721 ± 0.0082 | 0.00789 ± 0.0023 | 0.00357 ± 0.0029 |
| UCCUCCAACAGCUUGCAUAGUAUUUAGUUA | 0.329 ± 0.017 | 0.00861 ± 0.0027 | 0.113 ± 0.032 |
| UCCUGGUACUGCUUGCAUUGUAUUUAGUUA | 0.0791 ± 0.015 | 0.00624 ± 0.0037 | 0.00516 ± 0.0027 |
| UCCUGGAUCAGCUUGGAUAGUAUUUAGUUA | 0.185 ± 0.013 | 0.00786 ± 0.0022 | 0.0092 ± 0.0025 |
| UCCUGGAUCAGCUAGCAUAGUAUUUAGUUA | 0.236 ± 0.012 | 0.00845 ± 0.0024 | 0.0313 ± 0.009 |
| UCCUGGAUCUCCUUGCAUAGUAUUUAGUUA | 0.226 ± 0.014 | 0.00588 ± 0.0018 | 0.0227 ± 0.0066 |
| UCCUGGAUCAGCUUGCAUAGUAGUUAGUUA | 0.201 ± 0.016 | 0.00826 ± 0.0022 | 0.0207 ± 0.0049 |
| UCCUGGAACAGCUUGCUUAGUAAUUAGUUA | 0.213 ± 0.019 | 0.00562 ± 0.0024 | 0.00639 ± 0.0027 |
| UCCUGGAAAGCUUGCAUAGUAUUUAGUUA | 0.276 ± 0.016 | 0.00624 ± 0.0022 | 0.035 ± 0.0098 |
